# PubChem BioAssay (NCATS)
# For some of these results: Results with a measured potency or affinity are listed apart. Active and inactive are the calls of the source. Where a call stands in place of a potency, no number is given.
# How the values were obtained:
# [1] = Ebola virus entry assay, blue channel fluorescence
# [2] = Ebola virus entry reporter assay, green channel fluorescence
# [3] = Ebola virus entry cell assay, ratio channel
# [4] = Ebola virus entry assay, reporter ratio channel; AC50: Channel type: primary unless noted; outcome: Channel type: primary unless noted
# [5] = Ebola virus entry assay, blue channel (ratio component)
# [6] = Ebola virus entry assay, green channel fluorescence
# [7] = Immunotoxin (SS1P) sensitization/mitigation study. Vehicle arm (DMEM) (AID 1159513); settings: cell viability with vehicle (DMEM); series mostly up to 46.1 µM; also: potency is read from the fitted curve at half-maximal effect
smiles,measurement,setting,value
CC(C)CN(C[C@@H](OP(=O)(O)O)[C@H](Cc1ccccc1)NC(=O)O[C@H]1CCOC1)S(=O)(=O)c1ccc(N)cc1,outcome,[1],inactive
same,outcome,[2],inactive
same,outcome,[3],inactive
Cc1nnc(C(C)C)n1C1C[C@H]2CC[C@@H](C1)N2CC[C@H](NC(=O)C1CCC(F)(F)CC1)c1ccccc1 (some centres not stated),outcome,[1],inactive
same,outcome,[4],inactive [Channel type: confirmation]
same,outcome,[5],inactive
same,outcome,[3],inactive
Cc1ccc(Nc2nccc(N(C)c3ccc4c(C)n(C)nc4c3)n2)cc1S(N)(=O)=O,outcome,[6],inactive
same,Potency,[7],20.9 µM (active)
CN(C)CCc1c[nH]c2ccc(Cn3cncn3)cc12,outcome,[1],inactive
same,outcome,[2],inactive
same,outcome,[3],inactive
CCC(=O)NCCC1CCc2ccc3c(c21)CCO3 (configuration not stated),outcome,[1],inactive
same,outcome,[2],inactive
same,outcome,[3],inactive
CC(C)(O/N=C(\C(=O)N[C@@H]1C(=O)N2C(C(=O)[O-])=C(C[n+]3ccccc3)CS[C@H]12)c1csc(N)n1)C(=O)O,outcome,[1],inactive
same,outcome,[2],inactive
same,outcome,[3],inactive
OCCOCCN1CCN(C2=Nc3ccccc3Sc3ccccc32)CC1,outcome,[1],inactive
same,outcome,[5],inactive
same,outcome,[2],inactive
same,outcome,[3],inactive
C=C1[C@H](CO)[C@@H](O)C[C@@H]1n1cnc2c(=O)[nH]c(N)nc21,outcome,[1],inactive
same,outcome,[2],inactive
same,outcome,[3],inactive
CCOC(=O)[C@H](CCc1ccccc1)N[C@@H](C)C(=O)N1[C@H](C(=O)O)C[C@H]2CCCC[C@@H]21,outcome,[1],inactive
same,outcome,[2],inactive
same,outcome,[3],inactive
COc1cc([C@@H]2c3cc4c(cc3[C@@H](O[C@@H]3O[C@@H]5CO[C@@H](C)O[C@H]5[C@H](O)[C@H]3O)[C@H]3COC(=O)[C@H]23)OCO4)cc(OC)c1O,outcome,[1],inactive
same,outcome,[2],inactive
same,outcome,[3],inactive
CCC(=O)OC(OP(=O)(CCCCc1ccccc1)CC(=O)N1C[C@H](C2CCCCC2)C[C@H]1C(=O)O)C(C)C (some centres not stated),outcome,[1],inactive
same,outcome,[2],inactive
same,outcome,[3],inactive
N[C@@H](Cc1cc(I)c(Oc2ccc(O)c(I)c2)c(I)c1)C(=O)O,outcome,[1],inactive
same,outcome,[2],inactive
same,outcome,[3],inactive
CO[C@@]1(NC(=O)C2SC(=C(C(N)=O)C(=O)O)S2)C(=O)N2C(C(=O)O)=C(CSc3nnnn3C)CS[C@@H]21 (some centres not stated),outcome,[1],inactive
same,outcome,[2],inactive
same,outcome,[3],inactive
OCC(S)CS (configuration not stated),outcome,[1],inactive
same,outcome,[2],inactive
same,outcome,[3],inactive
COc1cc(Br)c(C[N+]2(CCOCCC3CCC4CC3C4(C)C)CCOCC2)cc1OC (configuration not stated),outcome,[1],inactive
same,outcome,[2],inactive
same,outcome,[3],inactive
NC[C@H]1O[C@H](O[C@H]2[C@H](O)[C@@H](O[C@H]3O[C@H](CO)[C@@H](O)[C@H](N)[C@H]3O)[C@H](N)C[C@@H]2N)[C@H](O)[C@@H](O)[C@@H]1O,outcome,[1],inactive
same,outcome,[2],inactive
same,outcome,[3],inactive
CCC[C@@]1(CCc2ccccc2)CC(O)=C([C@H](CC)c2cccc(NS(=O)(=O)c3ccc(C(F)(F)F)cn3)c2)C(=O)O1,outcome,[1],inactive
same,outcome,[2],inactive
same,outcome,[3],inactive
CN1C(=O)OC(C)(C)C1=O,outcome,[1],inactive
same,outcome,[2],inactive
same,outcome,[3],inactive
CC(=O)N1CCN(c2ccc(OC[C@H]3CO[C@](Cn4ccnc4)(c4ccc(Cl)cc4Cl)O3)cc2)CC1,outcome,[1],inactive
same,outcome,[2],inactive
same,outcome,[3],inactive
CCCCC(=O)N(Cc1ccc(-c2ccccc2-c2nn[nH]n2)cc1)[C@@H](C(=O)O)C(C)C,outcome,[1],inactive
same,outcome,[2],inactive
same,outcome,[3],inactive
CCNC(=O)[C@@H]1CCCN1C(=O)[C@H](CCCN=C(N)N)NC(=O)[C@H](CC(C)C)NC(=O)[C@@H](CC(C)C)NC(=O)[C@H](Cc1ccc(O)cc1)NC(=O)[C@H](CO)NC(=O)[C@H](Cc1c[nH]c2ccccc12)NC(=O)[C@H](Cc1cnc[nH]1)NC(=O)[C@@H]1CCC(=O)N1,outcome,[1],inactive
same,outcome,[2],inactive
same,outcome,[3],inactive
C#CCC(Cc1cnc2nc(N)nc(N)c2n1)c1ccc(C(=O)N[C@@H](CCC(=O)O)C(=O)O)cc1 (some centres not stated),outcome,[1],inactive
same,outcome,[2],inactive
same,outcome,[3],inactive
CN[C@@H]1[C@H](O[C@H]2[C@H](O[C@H]3[C@H](O)[C@@H](O)[C@H](N=C(N)N)[C@@H](O)[C@@H]3N=C(N)N)O[C@@H](C)[C@]2(O)C=O)O[C@@H](CO)[C@H](O)[C@H]1O,outcome,[1],inactive
same,outcome,[2],inactive
same,outcome,[3],inactive
CC(C)CN(C[C@@H](O)[C@H](Cc1ccccc1)NC(=O)O[C@@H]1CCOC1)S(=O)(=O)c1ccc(N)cc1,outcome,[1],inactive
same,outcome,[2],inactive
same,outcome,[3],inactive
CC(CCc1ccccc1)NCC(O)c1ccc(O)c(C(N)=O)c1 (configuration not stated),outcome,[1],inactive
same,outcome,[2],inactive
same,outcome,[3],inactive
CCOc1cc(CC(=O)N[C@@H](CC(C)C)c2ccccc2N2CCCCC2)ccc1C(=O)O,outcome,[1],inactive
same,outcome,[2],inactive
same,outcome,[3],inactive
CC(C)(C)NC(=O)[C@@H]1C[C@@H]2CCCC[C@@H]2CN1C[C@@H](O)[C@H](Cc1ccccc1)NC(=O)[C@H](CC(N)=O)NC(=O)c1ccc2ccccc2n1,outcome,[1],inactive
same,outcome,[2],inactive
same,outcome,[3],inactive
